Measured values published in PubChem BioAssay AID720488 (Milwaukee Institute for Drug Discovery, 2013).
Several values for one entry are separate records, joined by “and”; a condition that tells them apart may be missing. Equal values may be shown once. Screen size: about 16,000 compounds; about 960 (6%) were called active.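 Rule for the calls: active = compound fluorescence over control fluorescence at most 0.8, a quencher, or at least a set upper limit, an enhancer; inactive = ratio between 0.8 and the set upper limit.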 This excerpt belongs to a sample that is enriched for actives.

Assay: fluorescence interference in NS3h DNA assay – biochemical, ChemBridge library, Cy5 readout, artefact control for HCV NS3 helicase inhibitor project (AID 720488)
Conditions: Cy5-dT15 DNA with NS3h, at 100 µM, actives lie on both sides, signal over control mean, under 1 quenches

| SMILES | fluorescence interference ratio |
| --- | --- |
| NS(=O)(=O)c1ccc(CNC(=O)c2ccc(Cl)cc2[N+](=O)[O-])cc1 | 0.985 (inactive) |
| CCC(C)c1ccc(NC(=O)c2ccc([N+](=O)[O-])cc2)cc1 (stereo unspecified) | 1.06 (inactive) |
| O=C(NC(=S)Nc1ccc([N+](=O)[O-])cc1O)c1ccc(Br)cc1 | 0.952 (inactive) |
| COc1ccc2[nH]cc(CCNC=O)c2c1 | 1.01 (inactive) |
| O=C(Nc1ccc([N+](=O)[O-])cc1)C1CC(=O)N(c2ccc(Cl)cc2)C1 (stereo unspecified) | 0.885 (inactive) |
| O=C(COC(=O)C1CCCN1C(=O)OCc1ccccc1)c1ccc(-c2ccccc2)cc1 (stereo unspecified) | 1.04 (inactive) |
| Cc1ccc(C2Nc3ccccc3C(=O)N2c2ccccc2)cc1 (stereo unspecified) | 0.912 (inactive) |
| O=C(CCN1C(=O)/C(=C/c2cccs2)SC1=S)NC12CC3CC(CC(C3)C1)C2 | 0.998 (inactive) |
| CN(C)/C=C(/Cl)C=C1C(=O)c2ccccc2C1=O | 0.757 (active) |
| CCCCOCP(=O)(c1ccccc1)c1ccccc1 | 1.1 (inactive) |
| Cc1nn(-c2ccc(I)cc2)c(C)c1-c1cccc([N+](=O)[O-])c1 | 0.947 (inactive) |
| COc1ccc(OC)c(N2C(=O)NC(=O)C(=Cc3ccc(C)o3)C2=O)c1 | 1.1 (inactive) |
| COc1ccc(N2C(=O)C=CC2=O)c([N+](=O)[O-])c1 | 0.622 (active) |
| O=C(NCCCN1CCOCC1)C(=O)Nc1ccc(F)cc1 | 1.06 (inactive) |
| CC(C)N1C(=O)/C(=C/c2ccc(O)cc2)SC1=S | 0.867 (inactive) |
| COCCCNC(=O)C(=O)NCCc1ccc(OC)c(OC)c1 | 0.956 (inactive) |
| CN1C(=O)/C(=C\c2ccccc2OCCOc2ccc(Br)cc2)SC1=S | 1.14 (inactive) |
| CCC(=O)Nc1ccc(-c2nc3ccccc3o2)cc1 | 0.946 (inactive) |
| CCCOc1ccc(C(=O)Nc2ccc(-c3nc4ccccc4o3)c(O)c2)cc1 | 1.03 (inactive) |
| Cc1cc(/C=N\O)c(C)n1-c1ccc(F)cc1 | 0.964 (inactive) |
| CCOc1cc(/C=C(\C#N)c2nc3ncc(Br)cc3[nH]2)ccc1O | 0.791 (active) |
| Cc1ccccc1CC1S/C(=N/N=C\c2ccc(N(C)C)cc2)NC1=O (stereo unspecified) | 0.981 (inactive) |
| O=C1NC(=Nc2cccc(O)c2)S/C1=C\c1cccc(O)c1 | 0.898 (inactive) |
| CCC(=O)Nc1ccccc1C(=O)N1CCN(Cc2ccccc2)CC1 | 0.994 (inactive) |

| SMILES | fluorescence interference ratio |
| --- | --- |
| O=C(Cc1ccc(Cl)cc1)Nc1nccs1 | 0.993 (inactive) |
| C/C(=N/NS(=O)(=O)c1ccccc1)c1cccc(Br)c1 | 1.04 (inactive) |
| CC(=O)c1ccc(NC(=O)c2c(Cl)cccc2Cl)cc1 | 1.03 (inactive) |
| O=C(NCC1OCCc2ccccc21)C(c1ccccc1)c1ccccc1 (stereo unspecified) | 1.08 (inactive) |
| N#Cc1c(N)nc2sc(C(=O)Nc3ccccc3)c(N)c2c1-c1ccco1 | 1.21 (active) |
| Nc1ccc(Sc2ccccc2[N+](=O)[O-])cc1 | 0.899 (inactive) |
| CC12OC3(CCCCC3)C(C)(OC13CCCCC3)O2 | 0.781 (active) |
| CC(C)CC(=O)Nc1cc(C(=O)O)cc(C(=O)O)c1 | 1.05 (inactive) |
| CC(=O)COc1ccc2c(-c3ccccc3)cc(=O)oc2c1 | 0.969 (inactive) |
| O=C(COc1ccccc1Cl)Nc1ccc(O)cc1C(=O)O | 1 (inactive) |
| C=CCOC(=O)C1=C(C)NC(C)=C(C(=O)OCC=C)C1c1cccs1 | 0.9 (inactive) |
| O=C(NC(=S)Nc1ccc2oc(-c3ccc(Br)cc3)nc2c1)c1ccco1 | 1.09 (inactive) |
| CCn1c(-c2ccc(OC)cc2)n[nH]c1=S | 1 (inactive) and 1.01 (inactive) |
| C=CCc1ccccc1OCCn1cc(/C=C2/SC(=S)N(CC)C2=O)c2ccccc21 | 1.05 (inactive) |
| CCOC(=O)c1ccc(NC(=O)CN(c2cccc([N+](=O)[O-])c2)S(=O)(=O)c2ccccc2)cc1 | 0.663 (active) |
| COc1ccccc1OCC(=O)Nc1nc(-c2cccs2)c(NC(=O)c2ccccc2)s1 | 0.958 (inactive) |
| COc1ccccc1C(=O)N=Nc1c(O)n(C)c2ccccc12 | 1.03 (inactive) |
| COc1ccc(C2CC(C(F)(F)F)n3nc(C(=O)N4CCN(c5ccc(F)cc5)CC4)c(Cl)c3N2)cc1 (stereo unspecified) | 0.951 (inactive) |
| O=C(Nc1ccc(Cl)c(Cl)c1)Nc1nnc(-c2ccc(Br)cc2)s1 | 1.03 (inactive) |
| COc1ccccc1CN1CCN(C(=O)c2ccc([N+](=O)[O-])cc2)CC1 | 1.03 (inactive) |
| CCOC(=O)c1ccc(NC(=O)c2cc(OCC)cc(OCC)c2)cc1 | 1.01 (inactive) |
| Cc1ccc(NCC(O)COc2ccc(OCC(O)CNc3ccc(C)cc3C)cc2)c(C)c1 (stereo unspecified) | 1.06 (inactive) |
| Cc1cccc(C(=O)Nc2cccc(NC(=O)COc3ccccc3Cl)c2)c1 | 0.946 (inactive) |
| O=[N+]([O-])c1ccc(-c2ccc(I)cc2)cc1 | 0.706 (active) |

| SMILES | fluorescence interference ratio |
| --- | --- |
| CS(=O)(=O)N(CC(=O)N1CCOCC1)c1ccccc1Cl | 0.989 (inactive) |
| O=S(=O)(c1ccc(Br)c2ccccc12)N1CCOCC1 | 0.956 (inactive) |
| CC(=O)OC(OC(C)=O)c1ccc([N+](=O)[O-])s1 | 0.829 (inactive) |
| CCOc1ccc(C(=O)Nc2ccc(Cl)c(-c3nc4ncccc4o3)c2)cc1Cl | 1.17 (inactive) |
| CCOC(=O)c1ccccc1NC(=O)/C(=C/c1cccc([N+](=O)[O-])c1)NC(=O)c1ccccc1 | 1.01 (inactive) |
| O=C(c1ccc(S(=O)(=O)N2CCOCC2)cc1)N1CCN(c2ccccc2)CC1 | 0.907 (inactive) |
| CCOC(=O)CSc1nnc(-c2cccc(Br)c2)o1 | 1.15 (inactive) |
| Cc1ccc(C(=O)Nc2cccc(-c3nc4ccccc4o3)c2C)cc1 | 0.985 (inactive) |
| COC(=O)c1c(C)oc2ccc(OCC(=O)c3ccccc3)cc12 | 0.818 (inactive) |
| O=C(Nc1ccc(Br)cc1)c1ccc(S(=O)(=O)N2CCCC2)cc1 | 0.938 (inactive) |
| CCc1ccccc1NC(=O)C(=O)NCc1ccco1 | 1.09 (inactive) |
| NC(=O)NC(c1ccccc1)c1ccc(I)cc1 (stereo unspecified) | 1.01 (inactive) |
| COC(=O)C1CC(OCc2ccccc2)C1 (stereo unspecified) | 0.97 (inactive) |
| COc1ccc(C2CC(c3ccc([N+](=O)[O-])cc3)=NN2)cc1 (stereo unspecified) | 0.645 (active) |
| COc1ccc(S(=O)(=O)Nc2cc(Br)c(O)c(Br)c2)cc1 | 0.972 (inactive) |
| O=C1c2ccccc2C(=O)c2c1cccc2N1CCN(CCO)CC1 | 1.22 (active) |
| COC(=O)C1=C(C)N=c2s/c(=C/c3ccccc3OC(C)=O)c(=O)n2C1c1ccc(OC(C)=O)cc1 (stereo unspecified) | 0.949 (inactive) |
| Cc1cccc(NC(=O)COc2ccc3ccccc3c2)c1C | 1.12 (inactive) |
| COCCCNC(=O)CN(c1ccc(OC)cc1OC)S(=O)(=O)c1ccc(C)cc1 | 1.23 (active) |
| Cc1cc(C(=O)Nc2ccccc2C(=O)O)ccc1NC(=O)CC(C)C | 1.04 (inactive) |
| COCCOC(=O)c1c(C)oc2ccc(OCC(N)=O)cc12 | 1.05 (inactive) |
| O=C(/C=C/c1cc2c(cc1Br)OCO2)c1ccc(Cl)cc1 | 1.06 (inactive) |
| CCN(CC)c1ccc(C=C2C(=O)N(C)C(=O)N(C)C2=O)c(O)c1 | 2.02 (active) |
| Cc1ccc(NC(=O)c2cccc(C(=O)Nc3ccc(C)cc3)n2)cc1 | 0.981 (inactive) |

| SMILES | fluorescence interference ratio |
| --- | --- |
| CCOc1ccccc1NC(=O)/C=C/c1ccc(Cl)cc1 | 1.34 (active) |
| Cc1cccc(N=C2NC(=O)CS2)c1C | 1 (inactive) |
| Cc1cccc(NC(=O)/C=C/c2ccc(F)cc2)c1 | 0.934 (inactive) |
| COc1cc(NC(=O)c2cnn3c2NC(c2cccs2)CC3C(F)(F)F)c(OC)cc1Cl (stereo unspecified) | 0.659 (active) |
| COc1ccc(C2=NN(C(C)=O)C(c3ccccc3)C2)cc1 (stereo unspecified) | 1.05 (inactive) |
| CCOC(=O)c1ccc(NC2C=CS(=O)(=O)C2)cc1 (stereo unspecified) | 0.986 (inactive) |
| Cc1cc(Nc2cccc(C(F)(F)F)c2)n2c(nc3ccccc32)c1C#N | 1.06 (inactive) |
| O=C(CSc1nnc(-c2ccc(Br)cc2)o1)OCc1ccccc1 | 0.95 (inactive) |
| O=C(CN(c1ccc(Br)cc1)S(=O)(=O)c1ccccc1)NCC1CCCO1 (stereo unspecified) | 1.03 (inactive) |
| COc1ccc2oc(=O)c(C(=O)O)cc2c1 | 1.08 (inactive) |
| CCN(CC)c1ccc(N2C(=O)/C(=C/c3ccc4c(c3)OCO4)SC2=S)cc1 | 1.12 (inactive) |
| Cc1ccc(-c2cc(NC(=O)c3cccs3)n[nH]2)cc1 | 0.923 (inactive) |
| COc1ccc(Br)cc1C(=O)Nc1cccc(-c2nc3ccccc3[nH]2)c1 | 0.978 (inactive) |
| O=C(Nc1ccncc1)c1cc2ccccc2o1 | 0.446 (active) |
| CCC(=O)CC(O)(c1ccccc1)C(F)(F)F (stereo unspecified) | 0.957 (inactive) |
| CC(C)Oc1ccc(/C=C(/NC(=O)c2ccccc2)C(=O)Nc2ccccc2)cc1 | 1.01 (inactive) |
| O=C1/C(=C\c2cccc(Br)c2)SC(=S)N1c1cccc(C(F)(F)F)c1 | 0.626 (active) |
| O=Cc1ccc(/C=C2/SC(=S)N(c3cccc(Cl)c3)C2=O)cc1 | 1.1 (inactive) |
| O=C1C2C3C=CC(C3=C(c3ccccc3)c3ccccc3)C2C(=O)N1c1cccc(C(F)(F)F)c1 (stereo unspecified) | 1.02 (inactive) |
| CCc1ccc(N2C(=O)/C(=C/c3cc(C)n(-c4cccnc4)c3C)C(=O)NC2=S)cc1 | 1.1 (inactive) |
| CCCOc1ccc(C(=O)Nc2ccc(N(CC)CC)cc2)cc1 | 1.28 (active) |
| CCN(CC)c1ccc(/C=C2\C(=O)NC(=O)N(C)C2=O)cc1 | 1.29 (active) |
| Cc1cc(OCC(=O)Nc2c(C)cccc2C)ccc1Cl | 0.96 (inactive) |
| CCOCCOCCC(C(=O)O)P(=O)(c1ccccc1)c1ccccc1 (stereo unspecified) | 0.631 (active) |
